Reference: PubChem BioAssay (Tox21)
Inconclusive results are not listed. Calls of active or inactive are those of the source. Unless noted, the call rests on the fitted dose curve; in most records, active means well fitted curve in the direction sought with a large enough effect in the repeat runs; inconclusive means weak or mixed curves; inactive means no such curve, though single readings can be large; an effect the other way counts as inactive or inconclusive.

Experiments:
[1] = A CellTox Green Cytotoxicity Assay to monitor cytotoxicity in HEK293 cells - 32 hour (AID 1224881); further: nearly all actives have a fitted effect of over 40% in size
How it was run: (§1)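 Seeding of HEK293 cells together with cytotoxicity dye preceded a 5 h incubation at 37 C/5% CO2. Test compounds in DMSO were then added and fluorescence monitored across 40 h.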

[2] = A CellTox Green Cytotoxicity Assay to monitor cytotoxicity in HepG2 cells - 0 hour (AID 1224882); further: nearly all actives have a fitted effect of over 35% in size
How it was run: (§2)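 Nonlytic assay: viable cells exclude the dye, so fluorescence scales with cell death. HepG2 at 600 cells/well, compounds added after 5 h, signal read across 40 h.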

[3] = A CellTox Green Cytotoxicity Assay to monitor cytotoxicity in HepG2 cells - 32 hour (AID 1224883); further: nearly all actives have a fitted effect of over 50% in size
How it was run: as §2

[4] = A CellTox Green Cytotoxicity Assay to monitor cytotoxicity in HEK293 cells - 8 hour (AID 1224884); further: nearly all actives have a fitted effect of over 35% in size
How it was run: as §1

[5] = qHTS RealTime-Glo MT Cell Viability Assay in HepG2 cells - 16 hour (AID 1224885); further: nearly all actives have a fitted effect of over 50% in size
How it was run: (§3)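 Real-time, nonlytic viability: 600 HepG2 cells/well mixed with NanoLuc enzyme plus prosubstrate; 5 h settle, compound (DMSO) added by pintool; luminescence monitored over 40 h at 37 C.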

[6] = qHTS RealTime-Glo MT Cell Viability Assay in HEK293 cells - 24 hour (AID 1224886); further: top concentration of the series differs between compounds; nearly all actives have a fitted effect of over 50% in size
How it was run: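 Cells + reagent dispensed (600 cells/well, HEK293) → 5 h at 37 C/5% CO2 → 23 nL compound in DMSO pinned → 40 h at 37 C → luminescence read at 0, 8, 16, 24, 32, 40 h.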

[7] = qHTS RealTime-Glo MT Cell Viability Assay in HEK293 cells - 8 hour (AID 1224887); further: top concentration of the series differs between compounds; nearly all actives have a fitted effect of over 50% in size
How it was run: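 Tox21 screen in HEK293 using RealTime-Glo MT chemistry, with cells and reagent co-dispensed. Luminescence proportional to viable cell number was captured at intervals during 40 h compound exposure at 37 C.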

[8] = A CellTox Green Cytotoxicity Assay to monitor cytotoxicity in HEK293 cells - 16 hour (AID 1224888); further: nearly all actives have a fitted effect of over 35% in size
How it was run: as §1

[9] = A CellTox Green Cytotoxicity Assay to monitor cytotoxicity in HepG2 cells - 8 hour (AID 1224890); further: nearly all actives have a fitted effect of over 45% in size
How it was run: as §2

[10] = qHTS assay to identify small molecule antagonists of the estrogen receptor alpha (ER-alpha) signaling pathway using the BG1 cell line in the presence of 0.1 nM 17-beta-estradiol - cell viability counter screen (AID 1259241); further: nearly all actives have a fitted effect of over 40% in size
How it was run: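 VM7Luc4E2 cells (endogenous full-length ER-alpha, 4xERE-luciferase), cultured 5 days in charcoal-stripped serum, exposed to compounds with 0.1 nM 17beta-estradiol (final) for 22 hr at 37C. Viability read in same wells as live-cell protease fluorescence after 30 min.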

[11] = qHTS assay to identify small molecule antagonists of the androgen receptor (AR) signaling pathway using the MDA cell line in the presence of 0.5 nM R1881 - cell viability counter screen (AID 1259242); further: nearly all actives have a fitted effect of over 45% in size
How it was run: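 R1881 at 0.5 nM final stimulated MDA-kb2 cells during 16 hr compound treatment at 37C. Cytotoxicity read: CellTiter-Fluor fluorescence after 30 min.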

[12] = qHTS assay to identify small molecule phospholipidosis (PLD) inducers (AID 1259344; active means well fitted curve in the direction sought with a large enough effect; an effect the other way counts as inactive or inconclusive)
How it was run: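 Quantitative HTS in HepG2: compound plus LipidTOX Red dye for 24 h, paraformaldehyde fixation with Hoechst 33342, widefield high-content imaging; amiodarone as positive and DMSO as negative control.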

[13] = qHTS assay to identify small molecule HDAC inhibitors (AID 1259364);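 further: wild-type HCT-116 cells with endogenous class I/II HDAC activity; top concentration of the series differs between compounds; nearly all actives have a fitted effect of over 45% in size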
How it was run: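 Relative class I and II HDAC activity is taken from the luminogenic signal in HCT-116 cells, with compound exposure 2 hr and reagent development 30 min at room temperature.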

[14] = qHTS assay to identify small molecule agonists of the sonic hedgehog signaling (Shh) pathway - cell viability counter screen (AID 1259366); further: nearly all actives have a fitted effect of over 50% in size
How it was run: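 NIH/3T3-derived Gli1-Luc reporter cells, 2,000 per well, received compound after 4 h and were treated about 23 h at 37C. Viability measured in the same wells by CellTiter-Fluor fluorescence after 1 h.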

[15] = qHTS assay to identify small molecule antagonists of the sonic hedgehog signaling (Shh) pathway - cell viability counter screen (AID 1259367); further: nearly all actives have a fitted effect of over 55% in size
How it was run: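 Seed 3T3 Gli1-Luc cells at 2,000 per well; incubate 4 hr; add compound in DMSO, then conditioned medium; incubate at 37C with 5% CO2; add CellTiter-Fluor after 23 hr; read fluorescence 1 hr later.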

[16] = qHTS assay to identify small molecule agonists of the sonic hedgehog signaling (Shh) pathway (AID 1259368; calls by dose curve;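 further: NIH/3T3-derived 3T3Gli1-Luc cells carrying a stable Gli1-driven firefly luciferase reporter; series mostly up to about 92 µM; nearly all actives have a fitted effect of over 15% in size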)
How it was run: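 Mouse fibroblast (NIH/3T3) reporter cells with stably integrated Gli1-Luc were treated 24 hr with compound; firefly luciferase luminescence served as the read-out.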

[17] = qHTS RealTime-Glo MT Cell Viability Assay in HepG2 cells - 0 hour (AID 1224889); further: nearly all actives have a fitted effect of over 50% in size
How it was run: as §3

[18] = qHTS assay to identify small molecule HDAC inhibitors - cell viability counter screen (AID 1259365)
How it was run: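 Wild-type HCT-116 cells, 1,500/well, cultured overnight, then compound-treated 2 h at 37 C. Viability measured as ATP luminescence with CellTiter-Glo after 30 min at room temperature.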

[19] = target: Androgen receptor (Homo sapiens) (UniProt P10275); assay: qHTS assay to identify small molecule antagonists of the androgen receptor (AR) signaling pathway using the MDA cell line in the presence of 0.5 nM R1881 (AID 1259243); further: nearly all actives have a fitted effect of over 50% in size
How it was run: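 We exposed MDA-kb2 cells to compounds under 0.5 nM R1881 stimulation for 16 hr at 37C and quantified MMTV-driven luciferase by luminescence.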

Measured: Potency

Sequence of Androgen receptor (Homo sapiens) (P10275 whole entry, looked up): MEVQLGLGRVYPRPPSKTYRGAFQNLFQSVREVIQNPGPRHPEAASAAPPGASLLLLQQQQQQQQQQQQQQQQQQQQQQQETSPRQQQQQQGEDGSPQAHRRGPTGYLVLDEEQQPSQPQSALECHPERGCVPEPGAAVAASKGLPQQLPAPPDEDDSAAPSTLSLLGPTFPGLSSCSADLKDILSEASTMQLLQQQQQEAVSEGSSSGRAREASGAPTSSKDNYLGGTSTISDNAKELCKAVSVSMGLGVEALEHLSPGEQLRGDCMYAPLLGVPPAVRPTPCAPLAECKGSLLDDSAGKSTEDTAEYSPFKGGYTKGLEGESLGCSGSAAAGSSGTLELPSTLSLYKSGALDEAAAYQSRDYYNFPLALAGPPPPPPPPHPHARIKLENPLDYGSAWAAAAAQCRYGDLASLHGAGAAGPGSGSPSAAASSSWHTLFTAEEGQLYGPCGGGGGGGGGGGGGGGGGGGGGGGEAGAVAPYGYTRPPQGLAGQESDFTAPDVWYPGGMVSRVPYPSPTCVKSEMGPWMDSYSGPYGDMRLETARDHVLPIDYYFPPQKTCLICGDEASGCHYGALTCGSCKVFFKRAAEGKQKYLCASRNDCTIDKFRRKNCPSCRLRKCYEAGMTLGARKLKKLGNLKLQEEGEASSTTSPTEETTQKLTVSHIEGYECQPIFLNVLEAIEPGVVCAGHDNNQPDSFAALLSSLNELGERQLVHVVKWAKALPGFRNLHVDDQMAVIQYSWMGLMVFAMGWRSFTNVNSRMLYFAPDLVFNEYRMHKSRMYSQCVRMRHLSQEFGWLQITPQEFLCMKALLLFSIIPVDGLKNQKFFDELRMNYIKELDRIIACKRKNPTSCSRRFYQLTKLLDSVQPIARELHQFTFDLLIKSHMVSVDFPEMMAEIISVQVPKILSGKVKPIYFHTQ

CC1(C)[C@@H](O[C@H]2O[C@H](C(=O)O)[C@@H](O)[C@H](O)[C@H]2O[C@@H]2O[C@H](C(=O)O)[C@@H](O)[C@H](O)[C@H]2O)CC[C@]2(C)[C@H]3C(=O)C=C4[C@@H]5C[C@@](C)(C(=O)O)CC[C@]5(C)CC[C@@]4(C)[C@]3(C)CC[C@@H]12
not listed: [17] | [18] | [19]
inactive: all other assays above

CC(=O)Nc1ccc(CC(=O)O)cc1
not listed: [6] | [8] | [19]
inactive: all other assays above

NC1CCCCC1N (stereo not drawn)
not listed: [6] | [8] | [12] | [18] | [19]
inactive: all other assays above

Cc1ccc(C(C)C)cc1
not listed: [12] | [18]
inactive: all other assays above

C=C(C)CC(C)(C)C
not listed: [12] | [19]
inactive: all other assays above

Cc1nnc(NS(=O)(=O)c2ccc(N)cc2)s1
inactive: all assays above

NC(=O)NC(N)=O
not listed: [12] | [19]
inactive: all other assays above

OC[C@H]1O[C@@H](Oc2ccc(O)cc2)[C@H](O)[C@@H](O)[C@@H]1O
not listed: [6] | [19]
inactive: all other assays above
